This is an account of results in PubChem BioAssay (NCATS).

Inconclusive results are not listed. Calls of active or inactive are those of the source. Unless noted, calls follow the shape of the dose curve; as a rule, active = well fitted curve in the direction sought with a large enough effect; inconclusive = small, poorly fitted or top-dose-only effect, or another doubt; inactive = no such curve, though single readings can be large; an effect the other way counts as inactive or inconclusive.

Experiment [1] can be described thus: Quantitative High-Throughput drug screen in 47 multiple myeloma cell lines against the NCATS MIPE library collection: KMS28BM_JCRB cell viability assay (AID 1919874). Also: nearly all actives have a fitted effect of over 35% in size. Also: potency is read from the fitted curve at half-maximal effect. Put shortly: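 MIPE 4.0 approved/investigational drugs; 500 cells/well; 48 h 37 °C humidified 5% CO2; CTG luminescence readout; DMSO = 100%, media = 0% viability.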
A short description of experiment [2]: qHTS drug screen for cell cycle checkpoint inhibitors in PARPi-resistant BRCA-mutant ovarian cancer cell lines. (AID 1963452; calls by dose curve; also: potency is read from the fitted curve at half-maximal effect). The note with it: PEO1/OlaR viability, CellTiter-Glo luminescence, 96 h; for Z-AUC: stronger effect = lower value. Summed up: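 PEO1, PEO4 and PEO1/OlaR ovarian cancer cells, 600 per well, exposed 96 h at 37C to a dilution series. Viability read by CellTiter-Glo luminescence, normalized to DMSO and empty wells; activity summarized as Z-AUC.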
In general terms: In qHTS, concentration-response curves come from the screen itself.

Experiment [3] deals with Cytochrome P450 2D6 (Homo sapiens) (UniProt P10635). The experiment can be described thus: qHTS for inhibitors of CYP2D6 against the NCATS DSHEA and TCM libraries (AID 1919972). Also: % is scaled to controls: 0 for no effect and ±100 for the full control effect. Summed up:
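Luminescent P450-Glo read-out of CYP2D6 turnover of a luciferin substrate after NADPH-driven reaction of 30-45 min at room temperature. Compounds were first preincubated 15 min with enzyme at titrated concentrations; quinidine was the intraplate control.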

Experiment [4] has as its target Cytochrome P450 2C9 (Homo sapiens) (UniProt P11712). The experiment can be described thus: qHTS for inhibitors of CYP2C9 against the NCATS DSHEA and TCM libraries (AID 1919973).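 Also: luminogenic pro-luciferin CYP2C9 substrate turned into luciferin with NADPH regeneration; series mostly up to about 34 µM; % is scaled to controls: 0 for no effect and ±100 for the full control effect.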 Summed up:
(§1)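 Read-out is luminescence after P450-Glo detection (30 min, RT). Before that: 15 min compound–enzyme preincubation, then 30-45 min reaction with 1x NADPH regeneration solution, substrate concentration isoform-specific.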

For experiment [5], the target named is Cytochrome P450 2C19 (Homo sapiens) (UniProt P33261). The experiment in a line: qHTS for inhibitors of CYP2C19 against the NCATS DSHEA and TCM libraries (AID 1919974).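 Also: luminescence from luciferin released by CYP2C19 oxidation of a pro-luciferin substrate; % is scaled to controls: 0 for no effect and ±100 for the full control effect.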 Put shortly: as §1
Experiment [6] addresses Cytochrome P450 1A2 (Homo sapiens) (UniProt P05177). The experiment in a line: qHTS for inhibitors of CYPIA2 against the NCATS DSHEA and TCM libraries (AID 1919976).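 Also: light from luciferin formed by CYP1A2 from a pro-luciferin substrate; series mostly up to about 37 µM; % is scaled to controls: 0 for no effect and ±100 for the full control effect.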 Summed up: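 CYP1A2 + luciferin substrate, 100 mM KPO4-type buffer; cmpd 15 min RT; 1x NADPH regen, 30-45 min RT dark; detection reagent 30 min RT; luminescence. Minus-enzyme wells as background; furafylline intraplate control.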

A short description of experiment [7]: qHTS Counterscreen for compound interference against the NCATS DSHEA and TCM libraries (AID 1919978).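 Also: compounds preincubated with 1 µM D-luciferin or buffer before detection reagent; % of control where 0% means no effect.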 The note with it: firefly luciferase detection reagent interference, luminescence. Summed up:
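Luminescence counterscreen for detection-kit interference: compounds at 19.5 nM–39.8 uM final, 15 min RT with 1 uM D-luciferin or buffer only; detection reagent added, 30 min RT, then read.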

Experiment [8] is described as follows: Dual reporter qHTS for agonist of Pregnane X Receptor (hPXR) against the NCATS DSHEA and TCM libraries: Fluorescence readout (AID 1920058). Also: 0% is about no effect. Put shortly: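 HepG2 hPXR-Luc, 2000 cells/well, 5 h attach; cpds ~24 h, 37 °C/5% CO2; CellTiter-Fluor 1 h; fluor. Ex/Em 405/540 nm = viability.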
Experiment [9] is described as follows: Dual reporter qHTS for antagonist of Pregnane X Receptor (hPXR) against the NCATS DSHEA and TCM libraries: Fluorescence Readout (AID 1920061). Also: 0% is about no effect. Put shortly:
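HepG2 hPXR-Luc, 2000 cells/well, charcoal-stripped FBS medium; 5 h attach; RIF 2 uM final; 24 h 37C/5% CO2; CellTiter-Fluor 1 h, fluor 405/540; ONE-Glo 30 min RT, lum.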

Experiment [10] is described as follows: qHTS for identification of novel therapeutic agents for treatment of microphthalmiaassociated transcription factor (MiT) renal cell carcinoma (RCC) (AID 1963991).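 Also: curves scaled with 100% = DMSO viability and 0% = empty wells.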 Particulars: CellTiter-Glo, 48 h, stronger effect = lower value. Put shortly: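 UOK109/UOK124/UOK145 (TFE3 fusions, three partners); 500 cells/well; MIPE v4.0, 1912 cpds, 11 conc.; 48 h, 37 C; CellTiter-Glo, 15 min RT; lum. Norm.: DMSO 100%, empty 0%.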

The mark [11] stands for this setting: measured here: PEO1 parental Z-AUC.

Sequence of Cytochrome P450 2C19 (Homo sapiens) (P33261 whole entry, looked up): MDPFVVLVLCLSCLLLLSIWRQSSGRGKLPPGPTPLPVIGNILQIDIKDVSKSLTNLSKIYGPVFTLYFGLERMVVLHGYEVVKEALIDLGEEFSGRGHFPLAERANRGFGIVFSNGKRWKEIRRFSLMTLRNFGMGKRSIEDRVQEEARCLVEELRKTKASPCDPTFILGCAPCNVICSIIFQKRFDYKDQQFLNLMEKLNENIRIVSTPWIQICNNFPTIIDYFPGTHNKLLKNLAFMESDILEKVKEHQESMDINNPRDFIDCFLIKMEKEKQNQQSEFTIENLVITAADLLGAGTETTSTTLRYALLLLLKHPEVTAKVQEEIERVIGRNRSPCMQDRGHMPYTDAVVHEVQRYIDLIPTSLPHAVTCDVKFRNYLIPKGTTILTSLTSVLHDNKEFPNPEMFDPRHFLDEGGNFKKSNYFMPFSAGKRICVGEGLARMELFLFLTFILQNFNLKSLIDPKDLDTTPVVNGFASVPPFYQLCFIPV
Sequence of Cytochrome P450 2C9 (Homo sapiens) (P11712 whole entry, looked up, canonical isoform): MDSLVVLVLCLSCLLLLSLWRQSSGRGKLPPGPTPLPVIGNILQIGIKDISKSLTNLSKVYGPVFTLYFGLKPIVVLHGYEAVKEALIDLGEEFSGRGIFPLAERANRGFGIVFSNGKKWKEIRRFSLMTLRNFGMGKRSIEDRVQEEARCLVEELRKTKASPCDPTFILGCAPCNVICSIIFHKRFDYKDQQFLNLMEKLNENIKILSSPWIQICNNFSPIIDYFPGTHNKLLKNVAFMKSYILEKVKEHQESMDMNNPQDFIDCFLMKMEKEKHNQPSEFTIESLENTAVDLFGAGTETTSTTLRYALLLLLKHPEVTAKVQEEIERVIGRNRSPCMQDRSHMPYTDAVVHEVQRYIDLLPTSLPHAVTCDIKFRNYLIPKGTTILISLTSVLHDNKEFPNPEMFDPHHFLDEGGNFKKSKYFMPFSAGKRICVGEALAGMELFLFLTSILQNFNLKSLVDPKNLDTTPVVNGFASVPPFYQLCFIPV
Sequence of Cytochrome P450 1A2 (Homo sapiens) (P05177 whole entry, looked up): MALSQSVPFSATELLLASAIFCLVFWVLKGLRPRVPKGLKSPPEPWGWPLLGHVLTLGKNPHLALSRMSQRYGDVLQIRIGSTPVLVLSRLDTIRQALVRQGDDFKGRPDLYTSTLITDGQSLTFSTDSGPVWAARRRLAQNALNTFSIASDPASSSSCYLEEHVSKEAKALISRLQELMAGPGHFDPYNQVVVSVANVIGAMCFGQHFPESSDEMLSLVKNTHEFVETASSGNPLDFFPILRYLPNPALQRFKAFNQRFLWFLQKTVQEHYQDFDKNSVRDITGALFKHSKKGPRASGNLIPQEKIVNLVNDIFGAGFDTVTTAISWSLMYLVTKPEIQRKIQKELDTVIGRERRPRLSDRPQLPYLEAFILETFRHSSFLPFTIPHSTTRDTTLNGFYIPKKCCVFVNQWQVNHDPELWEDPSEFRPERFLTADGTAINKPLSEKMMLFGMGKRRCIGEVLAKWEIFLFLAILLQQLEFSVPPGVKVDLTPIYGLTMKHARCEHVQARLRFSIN
Sequence of Cytochrome P450 2D6 (Homo sapiens) (P10635 whole entry, looked up): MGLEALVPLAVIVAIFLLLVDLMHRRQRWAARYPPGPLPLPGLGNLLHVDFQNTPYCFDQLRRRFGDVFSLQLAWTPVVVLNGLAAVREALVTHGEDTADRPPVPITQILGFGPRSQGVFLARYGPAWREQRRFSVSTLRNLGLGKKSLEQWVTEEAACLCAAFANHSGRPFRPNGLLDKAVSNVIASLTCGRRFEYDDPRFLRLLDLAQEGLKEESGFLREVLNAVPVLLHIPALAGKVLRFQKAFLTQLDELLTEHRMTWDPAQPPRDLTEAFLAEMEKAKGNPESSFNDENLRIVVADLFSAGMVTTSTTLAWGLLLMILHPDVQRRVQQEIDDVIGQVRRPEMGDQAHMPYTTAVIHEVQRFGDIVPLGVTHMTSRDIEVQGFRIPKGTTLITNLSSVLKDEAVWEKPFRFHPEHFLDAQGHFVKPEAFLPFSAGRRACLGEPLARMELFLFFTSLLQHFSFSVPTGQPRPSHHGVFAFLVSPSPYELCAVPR

For the compound `Cc1ncc(-c2ccnc(Nc3ccc(S(C)(=O)=O)cc3)n2)n1C(C)C`, the Potency in [1] is 4.69 µM (active). In addition, the Z-AUC in [2] is -1.39 (inactive); in experiment [2] (setting [11]), -0.968; in [2] (measured here: PEO4 Z-AUC), -1.44.
As for `Cc1ccc2nc(NCCN)c3ncc(C)n3c2c1`, in experiment [1], the Potency was 6.62 µM (active). For the same compound, the Z-AUC is 0.876 (inactive) in [2], 0.537 in experiment [2] (setting [11]) and 1.09 in [2] (measured here: PEO4 Z-AUC).
Take `CCCCOc1ccc(C(=O)Nc2ccc(F)cc2F)cc1`: in experiment [1], the Potency entry is “inactive”. Moreover, the values for the Z-AUC in experiment [2], in experiment [2] (setting [11]) and in [2] (measured here: PEO4 Z-AUC) were -0.387 (inactive), -0.847 and -0.905, respectively.
With `C=CC(=O)N1CCc2ccc(-n3c(=O)ccc4cnc5ccc(-c6cnn(C)c6)cc5c43)cc21`, the Potency in experiment [1] was 2.96 µM (active). Also, the Z-AUC is -0.366 (inactive) in [2], -0.285 in experiment [2] (setting [11]) and -0.334 in experiment [2] (measured here: PEO4 Z-AUC).
Turning to `Cc1cnc(Nc2ccc(N3CCN(C)CC3)cc2)nc1Nc1cccc(S(=O)(=O)NC(C)(C)C)c1`, in [1], the Potency is 5.26 µM (active).
On to `CCCNC(=O)[C@H]1O[C@H]1C(=O)N[C@H](C(=O)N1CCC[C@@H]1C(=O)OC)C(C)CC` (some centres undefined), for which, in experiment [1], the Potency was 7.43 µM (active).
For `Cc1cn([C@@H]2O[C@H](CO)[C@@H](O)[C@H]2F)c(=O)[nH]c1=O`, in experiment [1], the Potency result was “inactive”.
Take `C[C@@]12C(=O)OC(=O)[C@@]1(C)C1CCC2O1`: the Potency in [1] was 1.05 µM (active).
As for `COc1cc(C[C@@H](CO)[C@H](CO)Cc2ccc(O)c(OC)c2)ccc1O`, the Potency result in experiment [1] is “inactive”. Also, the Z-AUC in [2] is 0.833 (inactive); in [2] (setting [11]), 0.526; in experiment [2] (measured here: PEO4 Z-AUC) it was 0.516.
In the case of `COc1cc([C@@H]2c3cc4c(cc3[C@@H](O[C@@H]3O[C@@H]5CO[C@@H](c6cccs6)O[C@@H]5[C@H](O)[C@@H]3O)[C@H]3COC(=O)[C@H]23)OCO4)cc(OC)c1O`, the Potency in experiment [1] was 1.32 µM (active).
For `C=CC1=C(C(=O)O)N2C(=O)[C@@H](NC(=O)C(=NO)c3csc(N)n3)[C@H]2SC1`, in [1], the Potency entry was “inactive”.
Consider `COC[C@H](NC(=O)c1cnc(C)s1)C(=O)N[C@@H](COC)C(=O)N[C@@H](Cc1ccccc1)C(=O)[C@@]1(C)CO1`, for which the Potency in [1] is 0.0418 µM (active); in experiment [2], 0.138 µM (active). Also, the results for the Z-AUC in [2] (setting [11]) and in [2] (measured here: PEO4 Z-AUC) were -2.62 and -3.23, respectively.
In the case of `CC(C=CC(=O)NO)=C[C@@H](C)C(=O)c1ccc(N(C)C)cc1`, the Potency in experiment [1] was 0.187 µM (active).
Regarding `C=C(C)[C@@H]1CC[C@]2(C(=O)O)CC[C@]3(C)[C@H](CC[C@@H]4[C@@]5(C)CC[C@H](O)C(C)(C)[C@@H]5CC[C@]43C)[C@@H]12`, the Potency entry in experiment [1], in experiment [4] and in experiment [6] was “inactive” each time. For the same compound, the compound was classed as inactive in experiment [3], in experiment [5], in experiment [8] and in experiment [9]. The max response in [7] is 1.9% (inactive). Moreover, the Z-AUC in experiment [2] was 1.23 (inactive); in experiment [2] (setting [11]), 0.622; in experiment [2] (measured here: PEO4 Z-AUC), 0.86. The z-score was 0.38 in experiment [10] (TFE3-RCC UOK109 viability, measured here: UOK109 Z-AUC); 0.714 in experiment [10] (TFE3-RCC viability, measured here: UOK124 Z-AUC); 0.25 in experiment [10] (TFE3-RCC viability, measured here: UOK145 Z-AUC).
On to `COC(=O)C=CC(=O)OC`, for which the Potency result in [1] is “inactive”.
As for `CN(C)CC(=O)N1CCC(c2ccc(NC(=O)c3ncc(C#N)[nH]3)c(C3=CCCCC3)c2)CC1`, the Potency in [1] was 26.4 µM (active). The Z-AUC was -1.11 (inactive) in [2], -0.797 in experiment [2] (setting [11]) and -0.584 in [2] (measured here: PEO4 Z-AUC).
For the compound `CCOC(=O)[C@@H](N)Cc1ccc(-c2cc(O[C@H](c3ccc(Cl)cc3-n3ccc(C)n3)C(F)(F)F)nc(N)n2)cc1`, the Potency in experiment [1] was 18.7 µM (active). For the same compound, the Z-AUC in [2] is -0.389 (inactive); in [2] (setting [11]), -0.62; in experiment [2] (measured here: PEO4 Z-AUC) it was -0.32.
`COC(=O)C1C2CC3c4[nH]c5cc(OC)ccc5c4CCN3CC2CC(OC(=O)c2cc(OC)c(OC)c(OC)c2)C1OC` (centres undefined): the Potency in experiment [1] was 20.9 µM (active). For the same compound, the figures for the Z-AUC in experiment [2], in [2] (setting [11]) and in experiment [2] (measured here: PEO4 Z-AUC) were 1.42 (inactive), 0.441 and 0.416, respectively.
Take `CC(C)(C)c1nc2c3cc[nH]c(=O)c3c3cc(F)ccc3c2[nH]1`: the Potency in experiment [1] is 2.09 µM (active). Also, the Z-AUC in experiment [2] was -0.0239 (inactive); in experiment [2] (setting [11]), 0.604; in experiment [2] (measured here: PEO4 Z-AUC) it was 0.212.
As to `O=C(Nc1cccc(Nc2ncc(Br)c(NCCc3cnc[nH]3)n2)c1)N1CCCC1`, the Potency in experiment [1] was 18.7 µM (active). In addition, the Z-AUC was -0.432 (inactive) in experiment [2], -0.127 in [2] (setting [11]) and -0.522 in experiment [2] (measured here: PEO4 Z-AUC).
For the compound `Cn1cnc(=N)c2[nH]cnc21`, in experiment [1], the Potency was 0.0469 µM (active). Further, the Z-AUC is 1.05 (inactive) in [2], 0.768 in [2] (setting [11]) and 0.897 in [2] (measured here: PEO4 Z-AUC).
On to `C[N+](C)([O-])CCNc1ccc(NCC[N+](C)(C)[O-])c2c1C(=O)c1c(O)ccc(O)c1C2=O`, for which, in [1], the Potency result is “inactive”. Also, the values for the Z-AUC in experiment [2], in experiment [2] (setting [11]) and in experiment [2] (measured here: PEO4 Z-AUC) were 0.909 (inactive), -0.431 and 0.857, respectively.
With `c1cncc(CN2CCC(n3ncc4c(N5CCOCC5)nc(-c5ccc6[nH]ccc6c5)nc43)CC2)c1`, in experiment [1], the Potency was 11.8 µM (active). Besides, the Z-AUC is -0.587 (inactive) in experiment [2], -0.0764 in experiment [2] (setting [11]) and -0.549 in experiment [2] (measured here: PEO4 Z-AUC).
Consider `OCCNC1CCCc2c1[nH]c1ccc(-c3ccccc3)cc21` (centres undefined), for which the Potency in [1] was 20.9 µM (active). Moreover, the Z-AUC in [2] was -0.486 (inactive); in experiment [2] (setting [11]) it was -0.384; in [2] (measured here: PEO4 Z-AUC), 0.0631.
As to `C=CC[C@@H]1C=C(C)C[C@H](C)C[C@H](OC)[C@H]2O[C@@](O)(C(=O)C(=O)N3CCCC[C@H]3C(=O)O[C@H](C(C)=C[C@@H]3CC[C@H](O)[C@H](OC)C3)[C@@H](C)[C@@H](O)CC1=O)[C@@H](C)C[C@@H]2OC`, the Potency in [1] was 0.833 µM (active).
As for `O=c1[nH]c(=O)n([C@H]2C[C@@H](O)[C@@H](CO)O2)cc1F`, in experiment [1], the Potency is 20.9 µM (active).
